Data as given in PubChem BioAssay.
Calls of active or inactive are those of the source. Unless noted, the rule behind the calls is not given here.

Legend:
[1] = tested on: Hepatitis C virus NS3 helicase; experiment: HCV NS3 helicase inhibitors, primary screen, biochemical, fluorescence polarization, LOPAC1280 library (AID 687035; in the data active = inhibition above about 37%); settings: Purified HCV NS3 helicase, Cy5-dT15 ssDNA binding fluorescence polarization; stronger effect = higher value; concentration not given here
[2] = Cy5 fluorescence quenching or enhancement artefacts, artefact control for HCV NS3 helicase inhibitor project, biochemical, LOPAC1280 (AID 687037); settings: Cy5-DNA-NS3h complex fluorescence interference counterscreen
[3] = sensitizers of A549 cells to miR-34 induction, primary screen, imaging, A549 dox-inducible miR-34, nuclei and caspase counts (AID 1347080;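 active = compounds whose cell count with miR-34 switched on is under 0.7 times the count with it off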); settings: A549 miR-34 inducible, Hoechst nuclei count, 48 h
[4] = phospholipid biosynthesis inhibitors in animal cells, primary screen, cell-based, LOPAC library, screen 4 (AID 1347384); settings: phospholipid biosynthesis inhibition screen, at 10 µM
[5] = viability rescue of complex I mutant cybrids, primary screen, cell-based, galactose medium, ATP luminescence (AID 1645843;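 active = z-score of at least 1.8 in each of two replicates, scored against plate mean and spread of sample wells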;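 note: positive z means more ATP and so rescue of galactose-driven cybrid death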); settings: complex I mutant cybrid cells, 72 h, stronger effect = higher value
[6] = survival rescue of mitochondrial mutant cells in low glucose, primary screen, MELAS cybrids, Rieske KO mouse fibroblasts, CellTiter-Glo (AID 1508586;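 active = mean z-score across replicates of 1.96 or higher in either the MELAS or the Rieske mutant cell line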;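 note: z relative to plate mean and SD of compound and empty wells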)
[7] = stronger effect = lower value, cell number ratio, induced over uninduced
[8] = measured here: relative caspase fold change +Dox/-Dox
[9] = measured here: total cells with miR-34 induction, stronger effect = lower value
[10] = measured here: total cells without miR-34 induction
[11] = MELAS cybrid survival, CellTiter-Glo 48 h, stronger effect = higher value
[12] = Rieske KO mouse fibroblast survival, CellTiter-Glo 72 h

Compound | inhibition [1] | fluorescence ratio (interference) [2] | fold change [3, 7] | fold change [3, 8] | cell count [3, 9] | cell count [3, 10] | outcome [4] | z-score [5] | z-score [6, 11] | z-score [6, 12]
OC[C@H]1OC(n2cnc3c(N[C@H]4CCC[C@@H]4O)ncnc32)[C@H](O)[C@@H]1O (stereo partly drawn) | -3% (inactive) | 1 (inactive) | 1.03 (inactive) | 1.86 | 10800 | 10500 | inactive | 0.53 (inactive) |  | 
CCNc1nc2c(ncn2[C@H]2C[C@H](O)[C@@H](CO)O2)c(=O)[nH]1 | -2% (inactive) | 1 (inactive) | 0.97 (inactive) | 1.78 | 9970 | 10300 | inactive | -0.005 (inactive) |  | 
Brc1c(Br)c(Br)c2[nH]cnc2c1Br | 0% (inactive) | 1 (inactive) | 1.11 (inactive) | 2.37 | 3750 | 3380 | inactive | -1.17 (inactive) |  | 
Nc1nc(OCC2CCCCC2)c2[nH]cnc2n1 | -2% (inactive) | 1 (inactive) | 1.47 (inactive) | 1.19 | 7330 | 4990 | inactive | -0.68 (inactive) |  | 
Nc1ccc(-c2ccc3ccccc3n2)cc1 | -2% (inactive) | 1 (inactive) | 1.1 (inactive) | 1.06 | 7600 | 6930 | inactive | -1.29 (inactive) |  | 
Oc1ccc(/C=C/c2ccc(/C=C/c3ccc(O)cc3)c(Br)c2)cc1 | -3% (inactive) | 1 (inactive) | 1.33 (inactive) | 1.11 | 3040 | 2280 | inactive | 0.44 (inactive) |  | 
CN1Cc2sccc2C(c2ccc(O)c(O)c2)C1 (stereo not drawn) | -3% (inactive) | 1 (inactive) | 1.06 (inactive) | 2.13 | 10300 | 9720 | inactive | -1.25 (inactive) |  | 
CSc1ccccc1N1CCN(CCCCCC(=O)NC2CCCc3ccccc32)CC1 (stereo not drawn) | -5% (inactive) | 1 (inactive) | 0.986 (inactive) | 1.19 | 7020 | 7120 | inactive | -1.29 (inactive) |  | 
CCCCC#Cc1nc(NC)c2ncn([C@@H]3O[C@H](CO)C(O)[C@@H]3O)c2n1 (stereo partly drawn) | -2% (inactive) | 1 (inactive) | 1.02 (inactive) | 2.24 | 10300 | 10100 | inactive | 0.245 (inactive) |  | 
COc1cc(N)c(Cl)cc1C(=O)OCCN1CCCCC1 | -5% (inactive) | 1 (inactive) | 1.11 (inactive) | 1.42 | 10600 | 9550 | inactive | 0.695 (inactive) |  | 
O=C(c1ccc(Cl)cc1)N1CCN(c2ccc([N+](=O)[O-])c3ncccc23)CC1 | 0% (inactive) | 1 (inactive) | 0.912 (inactive) | 1.42 | 6530 | 7170 | inactive | -1 (inactive) |  | 
Cc1cc2c(cc1Cl)N(C(=O)Nc1ccnc3ccccc13)CC2 | -1% (inactive) | 0.9 (inactive) | 1.12 (inactive) | 1.03 | 10500 | 9390 | inactive | -0.09 (inactive) |  | 
O=C1NCc2c1c1c3ccccc3[nH]c1c1[nH]c3ccccc3c21 | -1% (inactive) | 1 (inactive) | 1.15 (inactive) | 0.688 | 1560 | 1350 | inactive | -0.89 (inactive) |  | 
Clc1nccc2c1ccc1ccccc12 | -2% (inactive) | 1 (inactive) | 1.47 (inactive) | 1.16 | 8620 | 5870 | inactive | 0.565 (inactive) |  | 
C=C1C[C@@]23CC[C@H]4[C@@](C)(CCC[C@@]4(C)C(=O)O)[C@@H]2CC[C@]1(O)C3 | -3% (inactive) | 1 (inactive) | 0.931 (inactive) | 1.06 | 9720 | 10400 | inactive | 0.98 (inactive) |  | 
CC(=O)O[C@H]1Cc2ccccc2N(C(N)=O)c2ccccc21 | -4% (inactive) | 1 (inactive) | 0.953 (inactive) | 1.06 | 10000 | 10500 | inactive | 0.61 (inactive) |  | 
O=c1cc(-c2ccccc2F)[nH]c2cc3c(cc12)OCO3 | -7% (inactive) | 0.9 (inactive) | 1.11 (inactive) | 0.744 | 1710 | 1540 | inactive | -0.62 (inactive) |  | 
N[C@H](C(=O)O)[C@H](Cc1ccccc1)C(=O)O | -1% (inactive) | 1 (inactive) | 0.97 (inactive) | 1.76 | 10400 | 10700 | inactive | 0.705 (inactive) |  | 
c1ccc2c(c1)CCC[C@H]2Nc1nc2ccccc2[nH]1 | -3% (inactive) | 1 (inactive) | 1.09 (inactive) | 0.557 | 7820 | 7150 | inactive | -0.675 (inactive) |  | 
CC(C)c1cccc(C(C)C)c1N1C(=O)c2ccc(O)cc2C1=O | 0% (inactive) | 0.9 (inactive) | 1.39 (inactive) | 0.841 | 1810 | 1300 | inactive | 0.3 (inactive) |  | 
OC(COc1cccc2ncccc12)CN1CCN(C2c3ccccc3C3C(c4ccccc42)C3(F)F)CC1 (stereo not drawn) |  |  | 1.04 (inactive) | 0.683 | 5300 | 5090 |  |  | -0.428 (inactive) | 0.74
O=C(Nc1cccc(Cl)c1)c1ccccn1 |  |  | 0.981 (inactive) | 0.991 | 7550 | 7700 |  |  | 0.406 (inactive) | -0.326
OC(CNCC(O)[C@H]1CCc2cc(F)ccc2O1)[C@@H]1CCc2cc(F)ccc2O1 (stereo partly drawn) |  |  | 0.966 (inactive) | 0.954 | 6580 | 6810 |  |  | 1.33 (inactive) | 0.256
